Data from PubChem BioAssay.
Unmarked numbers belong to inactive results. Activity calls are given as the source filed them.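 The calls were made as follows, unless noted: active = compounds lowering colon cancer cell viability after pretreatment blocking the GSK3B kinase; inactive = the rest.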

Experiment: growth inhibition of GSK3B-pretreated HCT116 cells – cell-based, CellTiter-Glo, 0.2 to 20 µM (AID 1117336)
Details: HCT116 viability after GSK3B inhibitor, at 20 µM, active compounds read high

SMILES | viability decrease
O=c1[nH]cc(F)c(=O)[nH]1 | 87.4% (active)
CCc1nc(N)nc(N)c1-c1ccc(Cl)cc1 | 18.7%
CCc1cccc2c3c([nH]c12)C(CC)(CC(=O)O)OCC3 (stereo not drawn) | -31.2%
Nc1ncn([C@@H]2O[C@H](CO)[C@@H](O)[C@H]2O)c(=O)n1 | 83.3% (active)
Cc1ccccc1C(OCCN(C)C)c1ccccc1 (stereo not drawn) | -86.6%
Cc1ccc(C)c(OCCCC(C)(C)C(=O)O)c1 | 4.95%
NC(=O)c1cnccn1 | 0.65%
CCCCCCNC(=O)n1cc(F)c(=O)[nH]c1=O | 65.6% (active)
COC1=CC(=O)C[C@@H](C)[C@]12Oc1c(Cl)c(OC)cc(OC)c1C2=O | 38.4%
Cc1ncc([N+](=O)[O-])n1CC(C)O (stereo not drawn) | -3.45%
N[C@@H](C(=O)N[C@@H]1C(=O)N2C(C(=O)O)=C(Cl)CS[C@H]12)c1ccccc1 | 12.5%
CO[C@@]1(NC(=O)Cc2cccs2)C(=O)N2C(C(=O)O)=C(COC(N)=O)CS[C@@H]21 | -11.8%
OCCN1CCN(CCCN2c3ccccc3Sc3ccc(C(F)(F)F)cc32)CC1 | 118% (active)
CN(C)CCOC(c1ccc(Cl)cc1)c1ccccn1 (stereo not drawn) | 8.6%
Cc1onc(-c2c(Cl)cccc2Cl)c1C(=O)N[C@@H]1C(=O)N2[C@@H]1SC(C)(C)[C@@H]2C(=O)O | -15.4%
COc1cc2nc(N(C)CCCNC(=O)C3CCCO3)nc(N)c2cc1OC (stereo not drawn) | -24.4%
NS(=O)(=O)c1cc(C2(O)NC(=O)c3ccccc32)ccc1Cl (stereo not drawn) | -12.6%
CN(C)CCc1c[nH]c2ccc(C[C@H]3COC(=O)N3)cc12 | 14.8%
Cc1ccc(-c2cc(C(F)(F)F)nn2-c2ccc(S(N)(=O)=O)cc2)cc1 | -9.9%
CN[C@H]1CC[C@@H](c2ccc(Cl)c(Cl)c2)c2ccccc21 | 98.7% (active)

SMILES | viability decrease
O=S(=O)(O)CCS | 4.9%
C/C=C/C(=O)N(CC)c1ccccc1C | -18.4%
COc1ccc(OC)c(C(O)CNC(=O)CN)c1 (stereo not drawn) | 17.9%
Cn1cnc([N+](=O)[O-])c1Sc1ncnc2nc[nH]c12 | 42% (active)
c1ccc2[nH]c(-c3cscn3)nc2c1 | -3.75%
CCCNCC(O)COc1ccccc1C(=O)CCc1ccccc1 (stereo not drawn) | 7.9%
NC(=O)N1c2ccccc2CC(=O)c2ccccc21 | -2.9%
Cc1cn([C@H]2C[C@H](N=[N+]=[N-])[C@@H](CO)O2)c(=O)[nH]c1=O | 4.9%
CN(CCOc1ccc(CC2SC(=O)NC2=O)cc1)c1ccccn1 (stereo not drawn) | -166%
COc1ccccc1OCC(O)COC(N)=O (stereo not drawn) | -1%
OC(CCN1CCCC1)(c1ccccc1)C1CCCCC1 (stereo not drawn) | -95.6%
O=C1C(CCS(=O)c2ccccc2)C(=O)N(c2ccccc2)N1c1ccccc1 (stereo not drawn) | -21%
COC(=O)Nc1nc2ccc(C(=O)c3ccccc3)cc2[nH]1 | 10.7%
CCn1cc(C(=O)O)c(=O)c2cc(F)c(N3CCN(C)CC3)cc21 | -12.5%
CN1CCCC(n2nc(Cc3ccc(Cl)cc3)c3ccccc3c2=O)CC1 (stereo not drawn) | -40.4%
NCc1ccc(S(N)(=O)=O)cc1 | 1.95%
Clc1ccc2c(c1)C(N1CCNCC1)=Nc1ccccc1O2 | 46.2%
CC(C)(C)NCC(O)COc1cccc2c1C[C@H](O)[C@H](O)C2 (stereo partly drawn) | -26.3%
NS(=O)(=O)c1cc2c(cc1Cl)NC=NS2(=O)=O | -4.3%

Experiment: inhibition of endothelial tube formation, primary screen, imaging, VEGF stimulated, CD31 staining, tube area, NPC library (AID 1117340;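 active = compound that reduces growth-factor-driven endothelial tube area in a mixed cell culture, no cutoff stated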)
Details: VEGF-stimulated ADSC/ECFC co-culture, at 10 µM, active compounds read high

SMILES | tube area decrease
O=c1[nH]cc(F)c(=O)[nH]1 | 56.6% (active)
CCc1nc(N)nc(N)c1-c1ccc(Cl)cc1 | 16.8%
CCc1cccc2c3c([nH]c12)C(CC)(CC(=O)O)OCC3 (stereo not drawn) | -16.6%
Nc1ncn([C@@H]2O[C@H](CO)[C@@H](O)[C@H]2O)c(=O)n1 | 66.1% (active)
Cc1ccccc1C(OCCN(C)C)c1ccccc1 (stereo not drawn) | 2.8%
Cc1ccc(C)c(OCCCC(C)(C)C(=O)O)c1 | -9.2%
NC(=O)c1cnccn1 | 14.5%
CCCCCCNC(=O)n1cc(F)c(=O)[nH]c1=O | 68.7% (active)
COC1=CC(=O)C[C@@H](C)[C@]12Oc1c(Cl)c(OC)cc(OC)c1C2=O | 24.2%
Cc1ncc([N+](=O)[O-])n1CC(C)O (stereo not drawn) | -13.6%
N[C@@H](C(=O)N[C@@H]1C(=O)N2C(C(=O)O)=C(Cl)CS[C@H]12)c1ccccc1 | -21%
CO[C@@]1(NC(=O)Cc2cccs2)C(=O)N2C(C(=O)O)=C(COC(N)=O)CS[C@@H]21 | 26.2%
OCCN1CCN(CCCN2c3ccccc3Sc3ccc(C(F)(F)F)cc32)CC1 | 98.9% (active)
CN(C)CCOC(c1ccc(Cl)cc1)c1ccccn1 (stereo not drawn) | 1.1%
Cc1onc(-c2c(Cl)cccc2Cl)c1C(=O)N[C@@H]1C(=O)N2[C@@H]1SC(C)(C)[C@@H]2C(=O)O | 1.6%
COc1cc2nc(N(C)CCCNC(=O)C3CCCO3)nc(N)c2cc1OC (stereo not drawn) | -4.5%
NS(=O)(=O)c1cc(C2(O)NC(=O)c3ccccc32)ccc1Cl (stereo not drawn) | 2.3%
CN(C)CCc1c[nH]c2ccc(C[C@H]3COC(=O)N3)cc12 | -1.1%
Cc1ccc(-c2cc(C(F)(F)F)nn2-c2ccc(S(N)(=O)=O)cc2)cc1 | 1.2%
CN[C@H]1CC[C@@H](c2ccc(Cl)c(Cl)c2)c2ccccc21 | 67.1% (active)

SMILES | tube area decrease
O=S(=O)(O)CCS | 11.9%
C/C=C/C(=O)N(CC)c1ccccc1C | 12.7%
COc1ccc(OC)c(C(O)CNC(=O)CN)c1 (stereo not drawn) | -15.2%
Cn1cnc([N+](=O)[O-])c1Sc1ncnc2nc[nH]c12 | 29.1%
c1ccc2[nH]c(-c3cscn3)nc2c1 | 13.1%
CCCNCC(O)COc1ccccc1C(=O)CCc1ccccc1 (stereo not drawn) | 24.9%
NC(=O)N1c2ccccc2CC(=O)c2ccccc21 | 0.9%
Cc1cn([C@H]2C[C@H](N=[N+]=[N-])[C@@H](CO)O2)c(=O)[nH]c1=O | 18.1%
CN(CCOc1ccc(CC2SC(=O)NC2=O)cc1)c1ccccn1 (stereo not drawn) | -11.1%
COc1ccccc1OCC(O)COC(N)=O (stereo not drawn) | 8.8%
OC(CCN1CCCC1)(c1ccccc1)C1CCCCC1 (stereo not drawn) | -12.4%
O=C1C(CCS(=O)c2ccccc2)C(=O)N(c2ccccc2)N1c1ccccc1 (stereo not drawn) | 1%
COC(=O)Nc1nc2ccc(C(=O)c3ccccc3)cc2[nH]1 | 102% (active)
CCn1cc(C(=O)O)c(=O)c2cc(F)c(N3CCN(C)CC3)cc21 | 25.6%
CN1CCCC(n2nc(Cc3ccc(Cl)cc3)c3ccccc3c2=O)CC1 (stereo not drawn) | 21.5%
NCc1ccc(S(N)(=O)=O)cc1 | 8.4%
Clc1ccc2c(c1)C(N1CCNCC1)=Nc1ccccc1O2 | -3.9%
CC(C)(C)NCC(O)COc1cccc2c1C[C@H](O)[C@H](O)C2 (stereo partly drawn) | 13.1%
NS(=O)(=O)c1cc2c(cc1Cl)NC=NS2(=O)=O | 3.2%
